FBW7 activator: FBW7 E3 ligase activators, primary screen, biochemical, AlphaScreen, human; F-box/WD repeat-containing protein 7 (Homo sapiens), Q969H0; AlphaScreen FBW7–phospho-cyclin E peptide binding, activator screen; normalized activity (activation), % at 26.1 µM; 0.13% of 650,000 active; AID 1259310, 2017; in the data active means normalized activity above about 1.9%;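 further: purified mutant Fbw7 with reduced substrate affinity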
MITF primary: MITF inhibitors, primary screen, biochemical, AlphaScreen, human; 0.91% of 650,000 active; AlphaScreen MITF homodimerization, bead proximity signal; inhibition, % at 2.6 µM; in the data active means inhibition above about 50%
TEAD-YAP block: TEAD-YAP interaction inhibition, primary screen, TEAD-YAP interaction inhibitor project, luminescence, HEK-TIYL cells. TEAD-Gal4/YAP UAS-luciferase luminescence. 1.4% of 640,000 active. inhibition, % at 9.12 µM; in the data active means inhibition above about 32%
GPR151 activ: activators of human GPR151, primary screen, cell-based, PathHunter beta-arrestin, luminescence; activation, % at 11.2 µM; PathHunter beta-arrestin GPR151 cells; G-protein coupled receptor 151 (Homo sapiens), Q8TDV0; AID 1508602, 2020; 1% of 650,000 active; in the data active means activation above about 4.9%
GPR151 confirm: GPR151 activators, triplicate retest, confirmation, cell-based, PathHunter beta-arrestin, luminescence; activation, % at 11.2 µM; shares compounds with GPR151 activ; 6,700 tested, under 10 active; GPR151 PathHunter beta-arrestin cells, 90 min; % of EA-reagent control over plate median; AID 1508609, 2020;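 active means mean percent activation across replicates above the confirmation screen cutoff of 4.91%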
GPR119 ag: GPR119 activators in beta-arrestin cells, counter-screen for GPR151 activator project, cell-based, PathHunter beta-arrestin, luminescence, triplicate; 90 min; 0 = compound-well median, 100 = enzyme-acceptor control; shares compounds with GPR151 activ; AID 1508611, 2020; activation, % at 11.2 µM; 0.3% of 6,700 active;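 active means mean percent activation in the counterscreen above 29.09%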;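 further: counterscreen on off-target GPR119 to flag nonselective hits from the GPR151 activator screen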
Target sequence (Q8TDV5 whole entry, looked up): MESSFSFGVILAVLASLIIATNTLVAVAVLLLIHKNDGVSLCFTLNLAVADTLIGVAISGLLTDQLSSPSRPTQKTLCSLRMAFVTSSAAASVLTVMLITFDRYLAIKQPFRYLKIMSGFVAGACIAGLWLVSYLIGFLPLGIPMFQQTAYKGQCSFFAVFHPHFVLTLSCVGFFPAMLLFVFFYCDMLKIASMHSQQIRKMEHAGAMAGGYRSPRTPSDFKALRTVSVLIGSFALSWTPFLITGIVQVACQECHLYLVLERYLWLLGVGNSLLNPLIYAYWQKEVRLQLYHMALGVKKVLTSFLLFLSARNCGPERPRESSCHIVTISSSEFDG
Of the large screens only hits and unclear results are named; the others gave an inactive call (follow-up assays come after a bar, where shown); ! = not active in a repeat. Sampled rows, rich in hits. Any-hit rate of the full collection: about 3.5%.

CCN1/C(=C\C=c2\sc(=C(C#N)C#N)n(CC)c2=O)N(C)c2cc(C(=O)OC)ccc21	none
O=S(=O)(c1cccc(S(=O)(=O)N2CCOCC2)c1)c1ccc(Cl)c(Cl)c1	GPR151 activ 5.5 | GPR151 confirm inactive | GPR119 ag inactive
COc1ccccc1CN1CCc2nnc(C(C)NC(=O)C(C)C)n2CC1 (stereo not drawn)	none
COc1ccccc1Cc1noc(-c2cc(Cl)ccc2OC)n1	GPR151 activ 6.3 | GPR151 confirm inactive | GPR119 ag inactive
Ic1ccc(OCCCCN2CCNCC2)cc1	none
CC(=O)n1c2c(c3ccccc31)OC(N)=C(C#N)C2c1ccc(F)cc1 (stereo not drawn)	none
O=C1N/C(=C/c2ccco2)C(=O)N1c1cccc(Cl)c1	GPR151 activ 5.2 | GPR151 confirm inactive | GPR119 ag inactive
CN(CC(=O)NCc1cccnc1)c1nnc(N2CCCC2=O)s1	GPR151 activ 5.2 | GPR151 confirm inactive | GPR119 ag inactive
CCOC(=O)C1=C(C)NC2=C(C(=O)CC(c3ccc(OC)c(OC)c3)C2)C1c1cccc(C)c1 (stereo not drawn)	none
Cc1ccc(NS(=O)(=O)c2ccc(NC=O)cc2)cc1C	GPR151 activ 5.8 | GPR151 confirm inactive | GPR119 ag inactive
Cc1cc2c(cc3c(=O)n(CC(=O)N4CCCC(C)C4)nc(C)n32)s1 (stereo not drawn)	none
O=S(=O)(c1cccc2cnccc12)N1CCCNCC1	GPR151 activ 9.3! | GPR151 confirm inactive | GPR119 ag inactive
CN1C(=O)/C(=C/c2cn(-c3ccccc3)nc2-c2ccc(F)cc2)N(C)C1=S	none
COCCNC(=O)C1C2C=CC3(CN(Cc4ccc(C)cc4)C(=O)C13)O2 (stereo not drawn)	GPR151 activ 13.6 | GPR151 confirm inactive | GPR119 ag inactive
O=C1c2cc3ccccc3cc2C(=O)N1Cc1ccco1	GPR151 activ 5.8 | GPR151 confirm inactive | GPR119 ag inactive
COCCn1nnnc1C(c1cccs1)N1CCN(C(=O)c2ccco2)CC1 (stereo not drawn)	none
COCCCNC(=O)c1cccnc1SCc1ccccc1Cl	GPR151 activ 5.5 | GPR151 confirm inactive | GPR119 ag inactive
CCOC(=O)C(=O)N1N=C(c2ccccc2)CC1(O)C(F)(F)F (stereo not drawn)	none
CCCS(=O)(=O)NCc1c(C)ncc2c1CCN(C(=O)c1sccc1Cl)C2	none
Cc1ccc(NC(=O)CNC(=O)c2c[nH]c3ccccc23)cc1F	GPR151 activ 5.7 | GPR151 confirm inactive | GPR119 ag inactive
O=C(O)C1CSC(c2ccc(O)cc2)N1 (stereo not drawn)	none
CC(NC(=O)c1cnccn1)c1nc(-c2ccc(Cl)cc2)n[nH]1 (stereo not drawn)	GPR151 activ 8.1 | GPR151 confirm inactive | GPR119 ag inactive
Fc1ccc(-c2cc3nc4c(c(N5CCOCC5)n3n2)CCC4)cc1	none
Cc1cc(C(=O)N/N=C/c2ccccc2F)n[nH]1	GPR151 activ 9.8 | GPR151 confirm inactive | GPR119 ag inactive
COc1ccccc1/C=N/NC(=O)c1ccccc1O	GPR151 activ 7.1 | GPR151 confirm inactive | GPR119 ag inactive
Cc1cccc(C(=O)N2CCCC(C(=O)Nc3cccc(-c4ccc(F)cc4)c3)C2)n1 (stereo not drawn)	none
Cc1cccc(NC(=O)Nc2cnn(-c3cccc(C(=O)Nc4cc(C)c(C)c(C)c4)c3)c2)c1	none
COc1ccc(-c2cc(=O)oc3cc(O)c(Cl)cc23)cc1	none
CCOc1ccc(C2C(C#N)=C(N)N(c3sc4c(c3C#N)CCCCC4)C3=C2C(=O)CCC3)cc1 (stereo not drawn)	none
CC(C)Nc1cc(N2CCC(=O)CC2)c2noc3c2c1C(=O)c1ccccc1-3	none
COc1ccc(OC)c(NC(=O)CCN(C)Cc2ccccc2)c1	GPR151 activ 11 | GPR151 confirm inactive | GPR119 ag inactive
N#CCSc1nc2cc(C(=O)N3CCN(c4ccccc4)CC3)ccc2c(=O)n1C1CCCCC1	GPR151 activ 11 | GPR151 confirm inactive | GPR119 ag inactive

Compound activity as filed in PubChem BioAssay.
